Measurements from PubChem BioAssay AID2283160 (EPA ToxCast).
Inconclusive results are not listed. Active and inactive are the calls of the source. How the source made its calls: active means hit-call score of the fitted dose curve at least 0.9, where 1 is the maximum; inconclusive means response in the unintended direction; inactive means score below 0.9.

Target: human Fibroblast Growth Factor Receptor 3 (FGFR3), FGFR3 (gene 2261) (UniProt P22607)
Experiment: NVS_ENZ_hFGFR3: NovaScreen (NVS) Enzymatic Assay for human Fibroblast Growth Factor Receptor 3 (FGFR3)
Protocol: NVS_ENZ_hFGFR3 is a biochemical, single-readout assay that uses extracted gene-proteins in a cell-free assay. Measurements were taken 1 hour after chemical dosing in a 384-well plate.NVS_ENZ_hFGFR3 is one of one assay component(s) measured or calculated from the NVS_ENZ_hFGFR3 assay. It is designed to make measurements of enzyme activity, a form of enzyme reporter, as detected with fluorescence intensity signals by Fluorescence and electrophoretic mobility shift technology.Data from the assay component NVS_ENZ_hFGFR3 was analyzed into 1 assay endpoint. This assay endpoint, NVS_ENZ_hFGFR3, was analyzed in the positive analysis fitting direction relative to DMSO as the negative control and baseline of activity. Using a type of enzyme reporter, loss-of-signal activity can be used to understand changes in the enzymatic activity as they relate to the gene FGFR3. Furthermore, this assay endpoint can be referred to as a primary readout, because this assay has produced multiple assay endpoints where this one serves a enzymatic activity function. To generalize the intended target to other relatable targets, this assay endpoint is annotated to the kinase intended target family, where the subfamily is receptor tyrosine kinase.
Binding assays used specific radioligands (tritiated, iodinated) with non-radioactive competitive displacement ligands in agonist or antagonist protocols (as indicated) and various reference compounds and inhibitors to titrate specific binding to receptors and transporters. Most enzyme assays (CYPs, kinases, phosphatases, proteases, HDACs) used recombinant protein and specific substrates (fluorescence mostly, some colorimetric and radioactive) and inhibitors, followed by a biochemical separation of substrate and product. All assays for the biochemical HTS were initially run in duplicate at a single concentration (10 uM for CYP450 assays and 25 uM for all others). Assay-chemical combinations meeting a pre-defined threshold (e.g., 30% inhibition and other criteria defined below) were then run in singleton concentration-response format with maximum concentration of 20 uM for CYPs and 50 uM for all others. Each assay was run with positive and negative controls, and concurrent controls on every plate. The follow-up (secondary) screen tested active chemical-pairs in concentration series, as well as a few additional assays not tested in the primary screen, some selected negative inactives, and several cases re-run in the concentration series for confirmatory purposes.

Chain of human Fibroblast Growth Factor Receptor 3 (FGFR3), FGFR3 (gene 2261) (P22607 whole entry, looked up): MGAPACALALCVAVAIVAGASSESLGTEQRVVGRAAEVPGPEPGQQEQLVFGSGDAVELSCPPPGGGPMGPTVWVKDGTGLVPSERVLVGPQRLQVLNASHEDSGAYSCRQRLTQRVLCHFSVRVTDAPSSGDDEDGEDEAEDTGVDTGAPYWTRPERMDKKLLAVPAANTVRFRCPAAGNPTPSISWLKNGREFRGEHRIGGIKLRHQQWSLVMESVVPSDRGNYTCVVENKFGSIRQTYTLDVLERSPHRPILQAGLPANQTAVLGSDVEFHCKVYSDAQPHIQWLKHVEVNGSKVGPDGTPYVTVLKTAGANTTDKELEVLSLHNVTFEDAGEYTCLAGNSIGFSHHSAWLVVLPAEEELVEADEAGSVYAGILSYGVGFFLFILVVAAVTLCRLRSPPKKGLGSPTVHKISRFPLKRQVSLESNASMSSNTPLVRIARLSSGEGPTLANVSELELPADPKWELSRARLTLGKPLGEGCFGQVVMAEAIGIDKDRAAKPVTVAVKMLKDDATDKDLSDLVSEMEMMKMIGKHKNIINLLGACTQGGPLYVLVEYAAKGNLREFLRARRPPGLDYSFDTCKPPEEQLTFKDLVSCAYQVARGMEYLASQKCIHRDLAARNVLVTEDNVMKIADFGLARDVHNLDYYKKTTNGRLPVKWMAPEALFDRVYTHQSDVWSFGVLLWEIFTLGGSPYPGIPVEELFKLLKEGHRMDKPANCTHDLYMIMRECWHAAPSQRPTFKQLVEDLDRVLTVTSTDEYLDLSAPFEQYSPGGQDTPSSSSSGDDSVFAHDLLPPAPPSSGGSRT

| SMILES | outcome | AC50 |
| --- | --- | --- |
| COP(=O)(OC)OC=C(Cl)Cl | inactive | – |
| S=C(S)NCCNC(=S)S.[Mn+2].[S-]C([S-])=NCCN=C([S-])[S-].[Zn+2] | – | 38.2 µM (active) |
| CC(Oc1cccc(Cl)c1)C(=O)O (stereo not given) | inactive | – |
| CCOc1cc(Oc2ccc(C(F)(F)F)cc2Cl)ccc1[N+](=O)[O-] | inactive | – |
| CN(C)C(=S)SSC(=S)N(C)C | inactive | – |
| S=C([S-])NCCNC(=S)[S-].[Mn+2] | – | 40.5 µM (active) |
| CCCC1COC(Cn2cncn2)(c2ccc(Cl)cc2Cl)O1 (stereo not given) | inactive | – |
| CSc1nnc(C(C)(C)C)c(=O)n1N | inactive | – |
| CNC(=O)Oc1ccccc1OC(C)C | inactive | – |
| CN(C)[C@@H]1C(=O)C(C(N)=O)=C(O)[C@@]2(O)C(=O)C3=C(O)c4c(O)cccc4[C@@](C)(O)[C@H]3[C@H](O)[C@@H]12 | – | 14.5 µM (active) |
| COCC(C)N(C(=O)CCl)c1c(C)csc1C (stereo not given) | inactive | – |
| CNC(=O)ON=C(SC)C(=O)N(C)C | inactive | – |
| CCCOc1nn(C(=O)NS(=O)(=O)c2ccccc2C(=O)OC)c(=O)n1C | inactive | – |
| CCCC(=NOCC)C1=C(O)CC(CC(C)SCC)CC1=O (stereo not given) | inactive | – |
| CCCCN(CC)c1c([N+](=O)[O-])cc(C(F)(F)F)cc1[N+](=O)[O-] | inactive | – |
